Assay results reported in PubChem BioAssay (NCATS).
Results filed as inconclusive are left out. Calls of active or inactive are those of the source. Calls come from the whole dose curve; as a rule, active = well fitted cell-killing curve with a large enough effect; inconclusive = small, poorly fitted or top-dose-only effect, or effect the other way; inactive = flat fitted curve, though single readings scatter. Where a SMILES comes first, the peptide text is derived from it.

Assays:
Experiment in all cases: Primary qHTS to identify gynecologic anti-cancer compounds using libraries of approved drugs and bioactive compounds (AID 1345084); note: nearly all actives have a fitted effect of over 55% in size
C33A = settings: Gynecologic cancer cell panel viability, ATPlite luminescence, 48 h; series mostly up to 57.5 µM
Summary of the method: (§1)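 Five-point cytotoxicity, 48 h drug exposure at 37 C, 5% CO2, on cells seeded 16 h beforehand. ATP content read by ATPlite luminescence.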

CAOV3 = settings: Gynecologic cancer cell panel viability, ATPlite luminescence, 48 h; series mostly up to 57.5 µM
Summary of the method: as §1

CASKI = settings: Gynecologic cancer cell panel viability, ATPlite luminescence, 48 h; series mostly up to 57.5 µM
Summary of the method: as §1

Es-2 = settings: Gynecologic cancer cell panel viability, ATPlite luminescence, 48 h; series mostly up to 57.5 µM
Summary of the method: as §1

HeLa = settings: Gynecologic cancer cell panel viability, ATPlite luminescence, 48 h; series mostly up to 57.5 µM
Summary of the method: as §1

Hek293T = settings: Gynecologic cancer cell panel viability, ATPlite luminescence, 48 h, control line for the selectivity index; series mostly up to 57.5 µM
Summary of the method: as §1

JEG-3 = settings: Gynecologic cancer cell panel viability, ATPlite luminescence, 48 h; series mostly up to 57.5 µM
Summary of the method: as §1

OV90 = settings: Gynecologic cancer cell panel viability, ATPlite luminescence, 48 h; series mostly up to 57.5 µM
Summary of the method: as §1

PA-1 = settings: Gynecologic cancer cell panel viability, ATPlite luminescence, 48 h; series mostly up to 57.5 µM
Summary of the method: as §1

SKOV3 = settings: Gynecologic cancer cell panel viability, ATPlite luminescence, 48 h; series mostly up to 57.5 µM
Summary of the method: as §1

Tov-21-G = settings: Gynecologic cancer cell panel viability, ATPlite luminescence, 48 h; series mostly up to 57.5 µM
Summary of the method: as §1

Tov112D = settings: Gynecologic cancer cell panel viability, ATPlite luminescence, 48 h; series mostly up to 57.5 µM
Summary of the method: as §1
% is set by controls: 0 for no effect and ±100 for the full control effect.

CC(=O)OC[C@]12[C@H](OC(C)=O)[C@H](OC(=O)c3ccccc3)[C@@H]3[C@@H](OC(C)=O)[C@]1(OC3(C)C)[C@H](C)C[C@H](OC(=O)c1ccccc1)[C@@H]2OC(=O)c1ccccc1
inactive: Potency (C33A) | Potency (CAOV3) | outcome (CASKI) | Potency (Es-2) | Potency (HeLa) | Potency (Hek293T) | Potency (JEG-3) | Potency (OV90) | Potency (PA-1) | Potency (SKOV3) | Potency (Tov-21-G) | Potency (Tov112D)

CCC(C)/C=C(C)/C=C/C1=CC2=C(Cl)C(=O)C(C)(OC(C)=O)C(=O)C2=CN1C(CC(=O)O)C(=O)O (configuration not stated)
inactive: Potency (C33A) | Potency (CAOV3) | outcome (CASKI) | Potency (Es-2) | Potency (HeLa) | Potency (Hek293T) | Potency (JEG-3) | Potency (OV90) | Potency (PA-1) | Potency (SKOV3) | Potency (Tov-21-G) | Potency (Tov112D)

COC(=O)C1C(c2ccc(O)cc2)C(C(=O)O)C1c1ccc(O)cc1 (configuration not stated)
inactive: Potency (C33A) | Potency (CAOV3) | outcome (CASKI) | Potency (Es-2) | Potency (HeLa) | Potency (Hek293T) | Potency (JEG-3) | Potency (OV90) | Potency (PA-1) | Potency (SKOV3) | Potency (Tov-21-G) | Potency (Tov112D)

COc1cccc(OC)c1-c1cc(C(=O)N[C@@H](CC(C)C)C(=O)O)nn1-c1ccnc2cc(Cl)ccc12
inactive: Potency (C33A) | Potency (CAOV3) | outcome (CASKI) | Potency (Es-2) | Potency (HeLa) | Potency (Hek293T) | Potency (JEG-3) | Potency (OV90) | Potency (PA-1) | Potency (Tov-21-G) | Potency (Tov112D)

CC(=O)OC(C)C(C)(O)C(=O)O[C@@H]1CC[C@]2(C)CC(=O)C(=C(C)C)C[C@H]2[C@]1(C)OC(C)=O (some centres not stated)
inactive: Potency (C33A) | Potency (CAOV3) | outcome (CASKI) | Potency (Es-2) | Potency (HeLa) | Potency (Hek293T) | Potency (JEG-3) | Potency (OV90) | Potency (PA-1) | Potency (SKOV3) | Potency (Tov-21-G) | Potency (Tov112D)

O=C(OC(C(F)(F)F)C(F)(F)F)N1CCN(Cc2cccc(Oc3ccccc3)c2)CC1
inactive: Potency (C33A) | Potency (CAOV3) | outcome (CASKI) | Potency (Es-2) | Potency (HeLa) | Potency (Hek293T) | Potency (JEG-3) | Potency (OV90) | Potency (PA-1) | Potency (Tov-21-G) | Potency (Tov112D)

CCC(=O)N1CCc2cc(OC)c(O)cc2C1
inactive: Potency (C33A) | Potency (CAOV3) | outcome (CASKI) | Potency (Es-2) | Potency (HeLa) | Potency (Hek293T) | Potency (JEG-3) | Potency (OV90) | Potency (PA-1) | Potency (SKOV3) | Potency (Tov-21-G) | Potency (Tov112D)

Cc1nc2ccccc2c(-c2ccc3c4c(ccnc24)CCO3)c1[C@H](OC(C)(C)C)C(=O)O
inactive: Potency (C33A) | Potency (CAOV3) | outcome (CASKI) | Potency (Es-2) | Potency (HeLa) | Potency (Hek293T) | Potency (JEG-3) | Potency (OV90) | Potency (PA-1) | Potency (Tov-21-G) | Potency (Tov112D)

C/C=C(/C)C(=O)O[C@@H]1C[C@@H](OC(=O)/C(C)=C\C)[C@@]2(C)C3C(=O)C=C(C)C2C3C1(C)C
inactive: Potency (C33A) | Potency (CAOV3) | outcome (CASKI) | Potency (Es-2) | Potency (HeLa) | Potency (Hek293T) | Potency (JEG-3) | Potency (OV90) | Potency (PA-1) | Potency (SKOV3) | Potency (Tov-21-G) | Potency (Tov112D)

C[C@@H]1C[C@H]2OC(=O)[C@@]3(C)CCC[C@](C)(C23)[C@@]1(O)CCC1=CC(=O)OC1O (some centres not stated)
inactive: Potency (C33A) | Potency (CAOV3) | outcome (CASKI) | Potency (Es-2) | Potency (HeLa) | Potency (Hek293T) | Potency (JEG-3) | Potency (OV90) | Potency (PA-1) | Potency (Tov-21-G) | Potency (Tov112D)

OC[C@@]1(O)CO[C@H](OC[C@H]2O[C@@H](OCCc3ccccc3)[C@H](O)[C@@H](O)[C@@H]2O)[C@@H]1O
inactive: Potency (C33A) | Potency (CAOV3) | outcome (CASKI) | Potency (Es-2) | Potency (HeLa) | Potency (Hek293T) | Potency (JEG-3) | Potency (OV90) | Potency (PA-1) | Potency (SKOV3) | Potency (Tov-21-G) | Potency (Tov112D)

CSCC[C@H](NC(=O)[C@H](CO)NC(=O)[C@H](CCC(=O)O)NC(C)=O)C(=O)N[C@H](C=O)CC(=O)O (Ac-ESMD-aldehyde)
inactive: activity change, negative = cytotoxicity (C33A) 13.1% [at 11.6 µM] | activity change, negative = cytotoxicity (CAOV3) 15.6% [at 11.6 µM] | activity change, negative = cytotoxicity (CASKI) 18.4% [at 11.6 µM] | activity change, negative = cytotoxicity (Es-2) 5.54% [at 11.6 µM] | activity change, negative = cytotoxicity (HeLa) 13.1% [at 11.6 µM] | activity change, negative = cytotoxicity (Hek293T) 8.08% [at 11.6 µM] | activity change, negative = cytotoxicity (JEG-3) 19.7% [at 11.6 µM] | activity change, negative = cytotoxicity (OV90) -2.74% [at 11.6 µM] | activity change, negative = cytotoxicity (PA-1) -0.0533% [at 11.6 µM] | activity change, negative = cytotoxicity (SKOV3) 3.55% [at 11.6 µM] | activity change, negative = cytotoxicity (Tov-21-G) -0.444% [at 11.6 µM] | activity change, negative = cytotoxicity (Tov112D) 6.37% [at 11.6 µM]

CC(C)CC(=O)O[C@@H]1O[C@H](CO)[C@@H](O[C@H]2O[C@H](C)[C@@H](N[C@H]3C=C(CO)[C@@H](O[C@H]4O[C@H](CO)[C@@H](O[C@H]5O[C@H](CO)[C@@H](O[C@H]6O[C@H](CO)[C@@H](O)[C@H](O)[C@H]6O)[C@H](O)[C@H]5O)[C@H](O)[C@H]4O)[C@H](O)[C@H]3O)[C@H](O)[C@H]2O)[C@H](O)[C@H]1O
inactive: activity change, negative = cytotoxicity (C33A) 5.03% [at 11.6 µM] | activity change, negative = cytotoxicity (CAOV3) 1.97% [at 11.6 µM] | activity change, negative = cytotoxicity (CASKI) 2.85% [at 11.6 µM] | activity change, negative = cytotoxicity (Es-2) -3.07% [at 11.6 µM] | activity change, negative = cytotoxicity (HeLa) -0.344% [at 11.6 µM] | activity change, negative = cytotoxicity (Hek293T) 4.85% [at 11.6 µM] | activity change, negative = cytotoxicity (JEG-3) 0.194% [at 11.6 µM] | activity change, negative = cytotoxicity (OV90) 4.33% [at 11.6 µM] | activity change, negative = cytotoxicity (PA-1) -1.75% [at 11.6 µM] | activity change, negative = cytotoxicity (SKOV3) 18.6% [at 11.6 µM] | activity change, negative = cytotoxicity (Tov-21-G) 2.23% [at 11.6 µM] | activity change, negative = cytotoxicity (Tov112D) -0.277% [at 11.6 µM]
